Reference: PubChem BioAssay
Calls of active or inactive are those of the source. How the calls were made is not given here.

What follows are compounds tested on Aerobactin synthetase IucA (Klebsiella pneumoniae, hypervirulent) (assay: biochemical IucA inhibition screen of LOPAC library by absorbance (AID 1346212;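 further: 100% = no compound wells and 0% = no enzyme wells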)). Conditions: IucA enzyme assay, absorbance (OD) readout; active compounds read low;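 tested at 8 µM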.

SMILES | remaining activity
O=C(O)C1=CCNCC1 | 95.2% (inactive)
NC1CONC1=O (stereo not given) | 120% (inactive)
CC(=O)/C(C)=N/O | 106% (inactive)
CN(C)C(=O)/N=N/C(=O)N(C)C | 93.2% (inactive)
Cn1cc(C2=C(c3ccc(Cl)cc3Cl)C(=O)NC2=O)c2ccccc21 | 116% (inactive)
N[C@@H](CCC(=O)N[C@@H](CSN=O)C(=O)NCC(=O)O)C(=O)O | 119% (inactive)
Oc1ccc(/C=C/c2ccc(/C=C/c3ccc(O)cc3)c(Br)c2)cc1 | 85% (inactive)
NC(Cc1cccc(-c2ccccc2CP(=O)(O)O)c1)C(=O)O (stereo not given) | 103% (inactive)
CC1(C)CCC(NC(=O)[C@@H](N)CCC(=O)O)CC1 | 116% (inactive)
c1cnc(N2CCN(Cc3ccc4c(c3)OCO4)CC2)nc1 | 102% (inactive)
FC(F)(F)c1cc(CO[C@H]2CCCN[C@H]2c2ccccc2)cc(C(F)(F)F)c1 | 107% (inactive)
CN(C)CC[C@@H](c1ccc(Br)cc1)c1ccccn1 | 88.6% (inactive)
Nc1nc2ccc(OC(F)(F)F)cc2s1 | 98.9% (inactive)
CCn1ccnc1CC1COc2ccccc2O1 (stereo not given) | 112% (inactive)
CC(C)C(=O)c1c(C(C)C)nn2ccccc12 | 125% (inactive)
c1ccc(-c2ccccn2)nc1 | 75.1% (inactive)
COC(=O)Nc1nc2ccc(C(=O)c3cccs3)cc2[nH]1 | 117% (inactive)
N[C@H](C(=O)O)[C@H]1C[C@@H]1C(=O)O | 93.8% (inactive)
Nc1nc2[nH]c(=O)cnc2c(=O)[nH]1 | 89% (inactive)
CC(=O)S[C@@H]1CC2=CC(=O)CC[C@]2(C)[C@H]2CC[C@@]3(C)[C@@H](CC[C@@]34CCC(=O)O4)[C@H]12 | 108% (inactive)

SMILES | remaining activity
CCN(CC)CCOC(=O)c1cc(Cl)c(N)cc1OC | 103% (inactive)
NOCC(=O)O | 124% (inactive)
CCCC(=O)NCCc1c2n(c3ccc(OC)cc13)CCCc1ccccc1-2 | 116% (inactive)
CN1CCN(CC/C=C2/c3ccccc3Sc3ccc(S(=O)(=O)N(C)C)cc32)CC1 | 99.4% (inactive)
C[N+](C)(CCCCCC[N+](C)(C)CCCN1C(=O)c2cccc3cccc(c23)C1=O)CCCN1C(=O)c2cccc3cccc(c23)C1=O | 100% (inactive)
COc1cc2c(cc1O)CC[C@@H]1[C@@H]2CC[C@]2(C)[C@@H](O)CC[C@@H]12 | 116% (inactive)
COc1cc(C(O)CO)ccc1OS(=O)(=O)O (stereo not given) | 99.3% (inactive)
NCCCC(N)(C(=O)O)C(F)F (stereo not given) | 121% (inactive)
CCN1CCC[C@H]1CNC(=O)c1cc(S(N)(=O)=O)ccc1OC | 122% (inactive)
CC[C@H]1CN2CCc3cc(OC)c(OC)cc3[C@@H]2C[C@@H]1C[C@H]1NCCc2cc(OC)c(OC)cc21 | 123% (inactive)
C[C@]12CCC(=O)C=C1CC[C@@H]1[C@@H]2CC[C@@]2(C)[C@H]1CC[C@]2(O)C(=O)CO | 110% (inactive)
COC1=C(OC)C(=O)c2ccccc2C1=O | 109% (inactive)
N#C/C(=C\c1ccc(O)c(O)c1)C(=O)N1CCc2ccccc21 | 107% (inactive)
CN(C)C/C=C(/c1ccc(Br)cc1)c1cccnc1 | 107% (inactive)
C/C(=C\c1ccc(C(=O)O)cc1)c1ccc2c(c1)C(C)(C)CCC2(C)C | 97.8% (inactive)
Nc1ccn([C@@H]2O[C@H](CO)[C@@H](O)[C@@H]2O)c(=O)n1 | 119% (inactive)
Cc1nc2sccn2c(=O)c1CCN1CCC(=C(c2ccc(F)cc2)c2ccc(F)cc2)CC1 | 99.1% (inactive)
O=C(O)CN(CCN(CC(=O)O)CC(=O)O)CCN(CC(=O)O)CC(=O)O | 90.9% (inactive)
COc1ccc(NC(=O)c2ccc(-c3ccc(-c4noc(C)n4)cc3C)cc2)cc1N1CCN(C)CC1 | 112% (inactive)
CC(C(=O)O)c1ccc(CC2CCCC2=O)cc1 (stereo not given) | 120% (inactive)
